Data taken from PubChem BioAssay AID1159580 (chemical genetic matrix, 2015).
“And” between values parts separate entries of the source, which are not always exact repeats. Identical values can stand only once. In all, about 5,500 compounds went through this assay and about 2,000 (36%) were called active. Another 18% or so got no clear call; they are omitted. No stated cut-off is given here; in the data, active means normalized growth mostly below about 0.91 (no sharp cut-off); inconclusive means no clear call, values can overlap the other calls; inactive means mostly above about 0.92. Some of the results follow.

Experiment: chemical genetic growth profiling, strain panel (AID 1159580);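 further: tested at 20 µM; growth read once vehicle control cultures reached saturation at 30 °C; 1 = growth at the plate median or of vehicle wells; lower values mean less growth of the strain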
Conditions: S. cerevisiae deletion strains, growth OD

Measured: normalized growth

COc1ccc2cc([C@H](C)C(=O)O)ccc2c1
active: locus YIL125W, strain kgd1, hits give low values 0.93
inactive: locus YAL013W, strain DEP1, hits give low values 1 | locus YAL021C, strain ccr4, hits give low values 0.943 | locus YAL026C, strain drs2, hits give low values 0.961 | locus YAL030W, strain snc1, hits give low values 0.981 | locus YAL040C, strain CLN3, hits give low values 1.07 | locus YBL061C, strain skt5, hits give low values 0.984 | locus YBR009C, strain hhf1, hits give low values 0.98 | locus YBR021W, strain FUR4, hits give low values 0.958 | locus YBR023C, strain chs3, hits give low values 0.987 | locus YBR171W, strain sec66, hits give low values 0.963 | locus YBR229C, strain ROT2, hits give low values 1 | locus YBR231C, strain swc5, hits give low values 0.996 | locus YBR279W, strain paf1, hits give low values 0.967 | locus YCL011C, strain gbp2, hits give low values 0.98 | locus YCL016C, strain dcc1, hits give low values 0.993 | locus YCL029C, strain bik1, hits give low values 0.999 | locus YCL061C, strain MRC1 (second series), hits give low values 0.994 | locus YCL061C, strain MRC1, hits give low values 0.974 | locus YCL069W, strain vba3, hits give low values 0.968 | locus YCR088W, strain abp1, hits give low values 0.972 | locus YDL005C, strain med2, hits give low values 0.96 | locus YDL035C, strain GPR1, hits give low values 0.984 | locus YDL040C, strain nat1, hits give low values 0.973 | locus YDL074C, strain BRE1, hits give low values 0.989 | locus YDL101C, strain DUN1, hits give low values 1.02 | locus YDL134C, strain PPH21, hits give low values 1 | locus YDL185W, strain tfp1, hits give low values 0.957 | locus YDL192W, strain arf1, hits give low values 0.985 | locus YDR001C, strain nth1, hits give low values 0.98 | locus YDR069C, strain doa4, hits give low values 0.963 | locus YDR101C, strain arx1, hits give low values 1.01 | locus YDR137W, strain rgp1, hits give low values 0.932 | locus YDR150W, strain NUM1, hits give low values 1.01 | locus YDR159W, strain sac3, hits give low values 0.926 | locus YDR162C, strain NBP2, hits give low values 0.99 | locus YDR195W, strain ref2 0.932 | locus YDR297W, strain sur2, hits give low values 0.978 | locus YDR318W, strain mcm21, hits give low values 0.996 | locus YDR334W, strain swr1, hits give low values 0.961 | locus YDR335W, strain msn5, hits give low values 0.988 | locus YDR363W, strain ESC2, hits give low values 0.979 | locus YDR388W, hits give low values 0.998 | locus YDR392W, strain spt3, hits give low values 0.842 | locus YDR502C, strain sam2, hits give low values 0.964 | locus YEL003W, strain gim4, hits give low values 0.951 | locus YEL037C, strain rad23, hits give low values 0.958 | locus YEL061C, strain CIN8 (second series), hits give low values 0.964 | locus YEL061C, strain CIN8, hits give low values 1 | locus YER002W, strain NOP16, hits give low values 0.969 | locus YER015W, strain faa2, hits give low values 0.978 | locus YER016W, strain bim1, hits give low values 0.976 | locus YER110C, hits give low values 0.992 | locus YER111C, strain swi4, hits give low values 0.966 | locus YER155C, strain BEM2 (second series), hits give low values 0.964 | locus YER155C, strain BEM2, hits give low values 0.975 | locus YER167W, strain BCK2, hits give low values 0.986 | locus YFR010W, strain ubp6, hits give low values 0.959 | locus YGL078C, strain dbp3, hits give low values 0.957 | locus YGL086W, strain mad1, hits give low values 0.98 | locus YGL167C, strain pmr1, hits give low values 0.977 | locus YGL173C, strain kem1, hits give low values 0.97 | locus YGL227W, strain vid30, hits give low values 0.98 | locus YGL240W, strain doc1, hits give low values 0.962 | locus YGL248W, strain PDE1, hits give low values 1 | locus YGL253W, strain hxk2, hits give low values 0.985 | locus YGR078C, strain PAC10, hits give low values 1 | locus YGR135W, strain pre9, hits give low values 0.984 | locus YGR229C, strain SMI1, hits give low values 0.999 | locus YGR252W, strain gcn5, hits give low values 0.933 | locus YHR013C, strain ard1, hits give low values 0.928 | locus YHR027C, strain rpn1, hits give low values 0.971 | locus YHR030C, strain SLT2, hits give low values 1.01 and 0.896 | locus YHR079C, strain IRE1 (second series), hits give low values 1 | locus YHR079C, strain IRE1, hits give low values 0.881 | locus YHR094C, strain hxt1, hits give low values 0.986 | locus YHR129C, strain ARP1, hits give low values 1.01 | locus YHR142W, strain chs7, hits give low values 0.965 | locus YHR200W, strain rpn10, hits give low values 0.982 | locus YIL066C, strain RNR3, hits give low values 1.01 | locus YIL073C, strain SPO22, hits give low values 1.03 | locus YIR030C, strain dcg1, hits give low values 0.995 | locus YJL092W, strain hpr5, hits give low values 0.959 | locus YJL095W, strain BCK1 (second series), hits give low values 0.987 | locus YJL095W, strain BCK1, hits give low values 1.04 and 0.918 | locus YJL115W, strain asf1, hits give low values 0.96 | locus YJL129C, strain trk1, hits give low values 0.9 | locus YJL134W, strain LCB3, hits give low values 1 | locus YJL154C, strain vps35, hits give low values 0.976 | locus YJL164C, strain tpk1, hits give low values 0.967 | locus YJL166W, strain qcr8, hits give low values 0.97 | locus YJL168C, strain set2, hits give low values 0.991 | locus YJL187C, strain SWE1 (second series), hits give low values 1.02 | locus YJL187C, strain SWE1, hits give low values 0.972 | locus YJR043C, strain POL32, hits give low values 0.981 | locus YJR066W, strain TOR1, hits give low values 0.845
